High-throughput results (PubChem)
Mcl1 Bid PPI = disrupts binding of human Mcl-1 to Bid peptide | inhibition, % at 21.7 µM | 220,000 compounds, 0.97% hits | AID 1021 | TR-FRET Mcl-1/Bid-Dy647 peptide binding, 1536-well;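 active means compounds that cut the binding signal by more than half at the single screening dose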;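 further: His-tagged Mcl-1 with europium anti-His antibody binding Bid BH3 peptide; 0% = Mcl-1 plus peptide wells and 100% = peptide-only wells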
Target sequence (Q07820 whole entry, looked up): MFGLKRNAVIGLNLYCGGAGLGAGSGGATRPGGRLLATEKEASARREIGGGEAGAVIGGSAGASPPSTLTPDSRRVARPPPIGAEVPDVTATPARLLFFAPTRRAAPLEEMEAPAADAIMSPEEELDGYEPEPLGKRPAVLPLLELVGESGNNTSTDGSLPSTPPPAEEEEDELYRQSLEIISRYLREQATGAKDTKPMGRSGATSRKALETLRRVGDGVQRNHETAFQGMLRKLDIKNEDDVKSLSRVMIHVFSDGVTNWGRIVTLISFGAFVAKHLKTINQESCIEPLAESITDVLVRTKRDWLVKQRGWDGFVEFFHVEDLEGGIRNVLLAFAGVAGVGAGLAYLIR
Mcl1 Noxa PPI = Mcl-1/Noxa interaction inhibition; Q07820; TR-FRET Mcl-1/Noxa peptide binding, 2 h; inhibition, % at 21.7 µM; 220,000 compounds, 1.5% hits; AID 1022;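 active means compounds that cut the protein-peptide binding signal by more than 50% relative to plate controls in a single-dose test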;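 further: His-tagged Mcl-1 with rhodamine Noxa BH3 peptide and terbium anti-His antibody; 0% = Mcl-1 plus Noxa peptide wells and 100% = peptide-only wells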
MCL1-BIM inh = disrupts human MCL1 binding to BIM-BH3 peptide. GST-MCL1 / FITC-Bim-BH3 fluorescence polarization. Q07820. inhibition, % at 10.9 µM. 320,000 compounds, 0.68% hits;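 active means inhibition above the mean inhibition of all tested compounds plus 3 SD, set per campaign, cut at about 40% in these data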;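 further: 0% = DMSO wells and 100% = unlabeled Bim-BH3 peptide control; higher means more loss of mP so more displacement of Bim peptide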
Bim-Mcl-1 = disrupts Bim peptide binding to human Mcl-1. Q07820. Bead-based flow cytometry, Bim peptide-Mcl-1 binding. inhibition, % at 10 µM. 190,000 compounds, 0.1% hits; in the data active means inhibition above about 40%;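 further: 0% = no compound tracer wells and 100% = peptide blocker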
Starred values were filed as active, the others as inactive. Most compounds without a hit are left out; they make up all but 2% or so of the library.

How did NC(=O)N/N=C/c1c(Sc2nnnn2-c2ccccc2)nc2ccccn2c1=O do in these assays?
Mcl1 Bid PPI: -7; Mcl1 Noxa PPI: 3; MCL1-BIM inh: 1

Results for C=CCOc1ccccc1/C=c1\sc2nc(=O)c(C)nn2c1=O ?
Mcl1 Bid PPI: -28; Mcl1 Noxa PPI: 11; MCL1-BIM inh: 19; Bim-Mcl-1: 1

What do the screens show for `COc1ccc(S(=O)(=O)N(C)C)cc1NC(=O)c1ccc(OCC(=O)N2CCOCC2)c(OC)c1`?
MCL1-BIM inh: -9

Results for Cc1c(Cc2ccccc2)sc(NC(=O)/C=C/c2cccc3ccccc23)c1C(N)=O ?
Mcl1 Bid PPI: -45; Mcl1 Noxa PPI: 59*; MCL1-BIM inh: -5; Bim-Mcl-1: -5

What do the screens show for `CCOc1ccc(N2C(=O)/C(=C\c3ccc(O)c(OC)c3)S(=O)(=O)C2c2cccc([N+](=O)[O-])c2)cc1` (stereo unspecified)?
Mcl1 Bid PPI: 34; Mcl1 Noxa PPI: 72*; MCL1-BIM inh: 1; Bim-Mcl-1: 2

What do the screens show for `O=C(Nc1ccc(N2CCCC2)c(Cl)c1)c1ccc([N+](=O)[O-])o1`?
Mcl1 Bid PPI: -45; Mcl1 Noxa PPI: 59*; Bim-Mcl-1: -6

How did COc1cc2[nH]c(=S)n(N(C(C)=O)C(C)=O)c(=O)c2cc1OC do in these assays?
Mcl1 Bid PPI: 97*; Mcl1 Noxa PPI: 8; MCL1-BIM inh: -14; Bim-Mcl-1: -3

Results for COC(Cn1cc(C)c(=O)[nH]c1=O)OC ?
Mcl1 Bid PPI: -2; Mcl1 Noxa PPI: 3; MCL1-BIM inh: 2; Bim-Mcl-1: -2

How did COc1cccc(-n2nnc3c(=O)n(CC(=O)NC4CCCC4)cnc32)c1 do in these assays?
Mcl1 Bid PPI: 9; Mcl1 Noxa PPI: 52*; MCL1-BIM inh: -2; Bim-Mcl-1: -3

Results for CC(C)c1ccc(N2C(=NC(=O)C3CC3)SC3CS(=O)(=O)CC32)cc1 (stereo unspecified) ?
MCL1-BIM inh: 2

How did CCCNC(=O)NC(=O)CSc1nc2ccccc2c(=O)n1Cc1ccncc1 do in these assays?
MCL1-BIM inh: -6

What do the screens show for `Cc1ccc(C)c(NC(=O)Cn2nc(-c3ccccc3)nc2-c2ccccc2)c1`?
Mcl1 Bid PPI: 56*; Mcl1 Noxa PPI: -13; MCL1-BIM inh: 7; Bim-Mcl-1: 2

How did COc1ccc(C2=NN(C(=O)CSc3nc(=O)n4cc(C)ccc4n3)C(c3ccc(C)cc3)C2)cc1 (stereo unspecified) do in these assays?
MCL1-BIM inh: 1

What do the screens show for `CCc1nc2oc3cc(OC)ccc3c(=O)c2c(=O)n1Cc1ccco1`?
Mcl1 Bid PPI: 8; Mcl1 Noxa PPI: 29; MCL1-BIM inh: 21; Bim-Mcl-1: 1

What do the screens show for `Clc1cccc(NCc2cn3cccnc3n2)c1`?
Mcl1 Bid PPI: -64; Mcl1 Noxa PPI: 5; MCL1-BIM inh: -1; Bim-Mcl-1: -2

What do the screens show for `Cc1ccc(/C=C/C(=O)Nc2ccncc2)o1`?
Mcl1 Bid PPI: -50; Mcl1 Noxa PPI: 36; MCL1-BIM inh: 5; Bim-Mcl-1: -11

What do the screens show for `CN(C)C(=O)N1CCC(C(=O)NC2CCCCCCC2)CC1`?
Mcl1 Bid PPI: -12; Mcl1 Noxa PPI: 4; MCL1-BIM inh: 6; Bim-Mcl-1: 67*

Results for COc1ccc(OC)c(NC(=O)CCN2CCCC(C)C2)c1 (stereo unspecified) ?
Mcl1 Bid PPI: 51*; Mcl1 Noxa PPI: 32; MCL1-BIM inh: 2; Bim-Mcl-1: 0

Results for CCC(/C=C1\Sc2ccc(OC)cc2N1CCO)=C\c1sc2ccc(OC)cc2[n+]1CCO ?
Mcl1 Bid PPI: -94; Mcl1 Noxa PPI: -97; MCL1-BIM inh: 21; Bim-Mcl-1: 42*

How did CC1(C)CC2CC(C)(CN2C(=O)COC(=O)c2cncc(Br)c2)C1 (stereo unspecified) do in these assays?
MCL1-BIM inh: -1

How did O=C(COC(=O)c1c2c(nc3ccccc13)/C(=C/c1ccco1)CC2)NC1CCCC1 do in these assays?
Mcl1 Bid PPI: -5; Mcl1 Noxa PPI: 98*; Bim-Mcl-1: 5

Results for COc1ccc(Br)cc1-c1noc(-c2ccccc2)n1 ?
Mcl1 Bid PPI: -3; Mcl1 Noxa PPI: 9; MCL1-BIM inh: -3; Bim-Mcl-1: 7

What do the screens show for `O=C(Nc1ccc(C2=NCCN2)cc1)c1ccc(Cl)c(C(=O)Nc2ccc(C3=NCCN3)cc2)c1`?
Mcl1 Bid PPI: 0; Mcl1 Noxa PPI: 57*; MCL1-BIM inh: -5

How did COc1cc(Cl)c(C)cc1NC(=O)CCCn1c(=O)oc2ccccc21 do in these assays?
Mcl1 Bid PPI: 95*; Mcl1 Noxa PPI: 26; MCL1-BIM inh: 0; Bim-Mcl-1: -1

How did N#CC1=C(N)N2C(=C(C#N)C1c1cccc(Br)c1)Nc1ccccc12 (stereo unspecified) do in these assays?
Mcl1 Bid PPI: 19; Mcl1 Noxa PPI: 25; MCL1-BIM inh: 1; Bim-Mcl-1: -4

What do the screens show for `CSc1ccc(NC(=O)NCCCN2CCN(c3ccccc3F)CC2)cc1`?
Mcl1 Bid PPI: -48; Mcl1 Noxa PPI: 58*; MCL1-BIM inh: -6; Bim-Mcl-1: 0

What do the screens show for `O=C(N=Nc1c(O)[nH]c2ccccc12)c1cc(-c2ccc(F)cc2)n[nH]1`?
Mcl1 Bid PPI: 37; Mcl1 Noxa PPI: 52*; MCL1-BIM inh: 7; Bim-Mcl-1: -2

Results for CSc1ccccc1NC(=O)c1noc2c1CCC2 ?
Mcl1 Bid PPI: -34; Mcl1 Noxa PPI: 66*; MCL1-BIM inh: 33; Bim-Mcl-1: -2

Results for CC(C)Oc1ccc(C(=O)N/N=C/c2ccc(-c3ccc(S(=O)(=O)Nc4ncccn4)cc3)o2)cc1 ?
Mcl1 Bid PPI: -34; Mcl1 Noxa PPI: 67*; MCL1-BIM inh: 13; Bim-Mcl-1: -1

How did COc1cc(/C=C2\S/C(=N/S(=O)(=O)c3ccccc3)NC2=O)c([N+](=O)[O-])cc1OC do in these assays?
Mcl1 Bid PPI: 14; Mcl1 Noxa PPI: 57*; MCL1-BIM inh: 38

What do the screens show for `COc1ccc(C(=O)NNC2=Nc3cccc4cccc2c34)cc1`?
Mcl1 Bid PPI: -7; Mcl1 Noxa PPI: 1; MCL1-BIM inh: -5; Bim-Mcl-1: 0

What do the screens show for `Cc1ccc(S(=O)(=O)Nc2ccc(NC(=O)Nc3cccc(C(F)(F)F)c3)cc2)cc1`?
Mcl1 Bid PPI: -9; Mcl1 Noxa PPI: 13; MCL1-BIM inh: -3; Bim-Mcl-1: 0

How did Cc1ccc2nc(/C(C#N)=C\c3ccc(N4CCCCC4)c([N+](=O)[O-])c3)[nH]c2c1 do in these assays?
Mcl1 Bid PPI: 14; Mcl1 Noxa PPI: 58*; MCL1-BIM inh: -11; Bim-Mcl-1: 0

What do the screens show for `COc1ccc(C(=O)C2C(c3ccc(-c4ccccc4[N+](=O)[O-])o3)NC(=O)NC2(O)C(F)(F)F)cc1` (stereo unspecified)?
Mcl1 Bid PPI: 10; Mcl1 Noxa PPI: 57*; MCL1-BIM inh: 6; Bim-Mcl-1: -4

What do the screens show for `CCN1C(=O)[C@H]2[C@@H](c3ccc(OC)cc3)N3C(=O)CN(CCOC)C(=O)[C@@]3(Cc3ccccc3)[C@H]2C1=O`?
MCL1-BIM inh: 6

Results for Cc1cc2nc(-c3cccnc3SCC(=O)NCc3ccco3)[nH]c2cc1C ?
Mcl1 Bid PPI: -33; Mcl1 Noxa PPI: 73*; MCL1-BIM inh: 25; Bim-Mcl-1: 0

What do the screens show for `O=C(Nc1ccc(N2CCCCC2)c(Cl)c1)c1ncn[nH]1`?
Mcl1 Bid PPI: -32; Mcl1 Noxa PPI: 4; MCL1-BIM inh: 13; Bim-Mcl-1: 0
